How the values were obtained:
[1] = system: Human papillomavirus type 1a protein E7 (residues 44-93); experiment: small molecules binding HPV E7 44-93 – biochemical, small-molecule microarray, residues 44-93, 635 nm fluorescence, primary screen (AID 1108); conditions: fluorescence 635 nm, higher = more signal;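 note: E7 fragment applied at 1 µg/mL in TBST for 1 h at 4 C; score combines spot fluorescence with its signal to noise ratio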
[2] = hepatitis C replication reporter changes, two-sided – Huh7 cells, luciferase reporter, HCV replication inhibitor project, primary screen (AID 1109); conditions: Huh7 HCV replicon luciferase reporter, 48 h; higher = more signal;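 note: huh7 hepatoma cells harbouring a luciferase neomycin HCV replicon reporter; luciferase luminescence as measure of HCV replicon replication; test concentration not given here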
[3] = target: Left-right determination factor 2 (Homo sapiens) (UniProt O00292); experiment: small molecules binding LEFTY2 protein – biochemical, small-molecule microarray, 635 nm fluorescence scan, primary screen (AID 1110); conditions: higher = more signal
Chain of Left-right determination factor 2 (Homo sapiens) (O00292 whole entry, looked up): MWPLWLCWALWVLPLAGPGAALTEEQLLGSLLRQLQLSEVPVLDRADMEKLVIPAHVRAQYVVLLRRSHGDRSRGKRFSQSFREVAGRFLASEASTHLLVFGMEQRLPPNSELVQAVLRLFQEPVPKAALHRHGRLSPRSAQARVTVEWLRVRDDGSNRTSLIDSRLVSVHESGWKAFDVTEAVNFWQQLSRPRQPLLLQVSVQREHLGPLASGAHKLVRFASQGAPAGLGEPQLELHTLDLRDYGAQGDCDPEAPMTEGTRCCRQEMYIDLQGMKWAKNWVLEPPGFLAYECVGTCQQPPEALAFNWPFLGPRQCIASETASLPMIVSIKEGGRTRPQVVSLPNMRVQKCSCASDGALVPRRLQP

[4] = target: Calmodulin-1 (Homo sapiens) (UniProt P0DP23); experiment: small molecules binding calmodulin-1 with EGTA – biochemical, small-molecule microarray, Cy5-labelled CALM1, profiling panel (AID 1111); conditions: Cy5-CALM1 binding fluorescence, higher = more signal;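 note: labelled calmodulin applied in Tris saline Tween buffer holding calcium plus EGTA and DTT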
[5] = target: Calmodulin-1 (Homo sapiens) (UniProt P0DP23); experiment: small molecules binding Ca-loaded calmodulin-1 – biochemical, small-molecule microarray, Cy5-labelled CALM1, plus calcium, artefact control for SMM control-protein annotation, profiling panel (AID 1112); conditions: Cy5-CALM1 binding fluorescence, higher = more signal;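 note: score merges spot fluorescence with signal to noise from triplicate slides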
[6] = probe aWnt5a binding to arrayed compounds – biochemical, biotinylated probe, 635/667 nm fluorescence, primary screen (AID 1113); conditions: small-molecule microarray, higher = more signal;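 note: score merges 667 nm fluorescence intensity with signal-to-noise per printed feature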
[7] = probe aShh binding to arrayed compounds – biochemical, biotinylated probe, 635/667 nm fluorescence, primary screen (AID 1114); conditions: small-molecule microarray, higher = more signal;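 note: probe is biotin-labelled aShh protein from a stem cell growth factor screen; measures binding of labelled protein to compounds printed on the slide; score merges feature fluorescence at 667 nm with signal-to-noise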
[8] = probe aNog binding to arrayed compounds – biochemical, biotinylated probe, 635/667 nm fluorescence, primary screen (AID 1115); conditions: small-molecule microarray, higher = more signal;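 note: probe is biotinylated aNog protein used at 0.15 µg/mL for 1 h at 4 C; z-score combines 667 nm fluorescence of each spot with its signal to noise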
[9] = target: Torsin-1A-interacting protein 1 (Homo sapiens) (UniProt Q5JTV8); experiment: compound microarray binding of lysate hLAP1 – cell lysate, small-molecule microarray, COS7 lysate, 635/667 nm fluorescence, primary screen (AID 1116); conditions: 635 nm fluorescence, higher = more signal
Chain of Torsin-1A-interacting protein 1 (Homo sapiens) (Q5JTV8 whole entry, looked up): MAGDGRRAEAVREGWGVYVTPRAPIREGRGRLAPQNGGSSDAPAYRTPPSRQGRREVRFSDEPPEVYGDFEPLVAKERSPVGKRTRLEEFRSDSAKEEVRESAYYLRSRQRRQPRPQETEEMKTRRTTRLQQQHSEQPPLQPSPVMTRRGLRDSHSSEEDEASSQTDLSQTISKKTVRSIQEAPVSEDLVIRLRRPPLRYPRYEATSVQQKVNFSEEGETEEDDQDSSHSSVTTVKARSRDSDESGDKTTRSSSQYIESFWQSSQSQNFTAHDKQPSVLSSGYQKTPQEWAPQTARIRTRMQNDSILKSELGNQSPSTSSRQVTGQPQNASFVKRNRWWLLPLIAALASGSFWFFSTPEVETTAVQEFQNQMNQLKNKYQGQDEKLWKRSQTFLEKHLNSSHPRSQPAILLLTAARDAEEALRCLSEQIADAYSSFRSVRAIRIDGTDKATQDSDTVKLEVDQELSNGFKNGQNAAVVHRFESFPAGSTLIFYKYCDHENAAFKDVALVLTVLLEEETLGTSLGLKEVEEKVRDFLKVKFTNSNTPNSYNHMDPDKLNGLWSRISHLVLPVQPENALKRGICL

[10] = target: Alpha-bungarotoxin (Bungarus multicinctus) (UniProt P60615); experiment: compounds binding labelled alpha-BTX control protein – biochemical, small-molecule microarray, Alexa647 label, 635/667 nm fluorescence, artefact control for SMM control protein annotation, profiling panel (AID 1117); conditions: alpha-BTX-A647 binding fluorescence, higher = more signal
Chain of Alpha-bungarotoxin (Bungarus multicinctus) (P60615 whole entry, looked up): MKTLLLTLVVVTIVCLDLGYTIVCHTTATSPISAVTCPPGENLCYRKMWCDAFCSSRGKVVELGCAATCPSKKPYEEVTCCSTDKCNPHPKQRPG

Compound	composite z-score [1]	z-score [2]	composite z-score [3]	composite z-score [4]	composite z-score [5]	composite z-score [6]	composite z-score [7]	composite z-score [8]	composite z-score [9]	composite z-score [10]
CCCCCCc1nc(Cc2cc(OC)c(OC)c(OC)c2)c(C)c2c1[Si](C(C)C)(C(C)C)OC2	0.495	-0.715	0.0746	-0.0235	-0.128	-0.0721	0.14	-0.0587	0.18	-0.101
CC(C)(C)OC(=O)CC[C@]1(C(=O)N2CCOCC2)COC(c2ccc(OCCCO)cc2)=N1	1.3	0.266	-0.325	0.922	1.03	-0.124	0.184	-0.283	1.13	-0.31
Cc1ccc(S(=O)(=O)N2[C@@H](c3ccccc3)C(C(=O)O)=C[C@H]2C(C)(C)C)cc1	1.15	-1.25	0.261	2.24	0.75	-0.0718	-0.107	-0.0252	1.49	1.94
COC(=O)[C@@]1(Cc2ccc(F)cc2)[C@H]2c3cc(C(=O)N4CCCC4)n(Cc4ccc(OC(F)(F)F)cc4)c3C[C@H]2CN1C(=O)c1ccccc1	0.118	0.234	-0.763	0.028	0.336	0.164	0.265	1.17	0.383	-0.272
CN1C2C=C(c3ccc(CO)cc3)C(C3C(=O)N(C(N)=O)C(=O)C32)C1C1CC1 (stereo not given)	0.249	-0.31	-0.423	-0.273	-0.915	-0.176	-0.229	-0.226	0.192	0.334
COc1c(C)cc(-c2nc(-c3ccccc3)c3c(c2C)CO[Si]3(C(C)C)C(C)C)cc1C	0.0725	-0.77	0.513	0.0032	0.154	-0.0478	-0.0769	0.239	-0.0032	-0.0073
O=C(N1CCOCC1)[C@]1(CCS(=O)(=O)c2ccccc2)N=C(c2ccc(OCCCO)cc2)O[C@@H]1c1ccccc1	0.794	-0.954	-0.685	1.52	1.14	-0.0445	0.123	-0.087	2.3	1.82
Cc1cccc([C@H]2C[C@H]3C(Br)=C[C@@]2(CO)C(=O)[C@]32CO2)c1	0.863	-1.27	-0.427	-0.496	-0.0921	-0.0566	-0.0348	0.247	-0.374	-0.357
C=C(CCCC)/C(=C/C[C@@H](OC(C)=O)c1ccc(OCCO)cc1)c1cc(C(=O)OC)ccc1OC	0.722	-2.31	-0.103	-0.108	-0.95	-0.124	-0.0769	0.408	1.17	0.722
COCCOC(=O)N1C(=O)[C@@]2(c3cc(C#CCNC(N)=O)ccc31)[C@H](C(=O)N1CCN(c3ncccn3)CC1)[C@H]1C(=O)O[C@H](c3ccccc3)[C@H](c3ccccc3)N1[C@@H]2c1ccc(O)cc1	-0.381	0.894	-1.67	-0.777	-0.686	-0.408	-0.461	-0.294	-0.92	0.165
CC(C)c1ccc(NN2C(C(O)c3ccccc3)C=CC3C(=O)N(c4ccccc4)C(=O)C32)cc1 (stereo not given)	1.33	0.618	-0.636	0.793	0.7	0.235	0.171	0.0811	0.588	1.67
CC[C@@H]1C=C(C(=O)O)[C@H](c2cccc(Cl)c2)N1S(=O)(=O)c1ccc(C)cc1	1.2	-0.54	-0.8	0.875	0.0755	-0.0758	0.14	0.527	1.09	0.105
COc1ccc([Si](C)(C)[C@@H]2[C@@H](CC(=O)N3Cc4ccccc4C[C@H]3CO)O[C@]3(C(=O)N(Cc4ccc(I)cc4)c4ccccc43)[C@H]2C)cc1	1.3	-3.76	0.878	0.186	0.426	-0.0472	-0.304	-0.503	0.224	0.308
COCCOC(=O)N1C(=O)[C@@]2(c3ccccc31)[C@H](C(=O)Nc1nc3ccccc3s1)[C@H]1C(=O)O[C@H](c3ccccc3)[C@H](c3ccccc3)N1[C@@H]2c1ccccc1OCCO	1.41	-1.83	0.146	1.51	0.476	-0.0685	-0.225	0.36	0.429	1.72
CC1CC/C=C\[C@H]2OC34C=CCN(CCN5CCOCC5)C(=O)[C@H]3N(C(CO)C(C)C)C(=O)[C@@H]4C2C(=O)O1 (stereo not given in full)	0.0179	-0.278	-0.0839	-0.388	-1.05	-0.105	0.0469	-0.126	-0.46	-0.157
O=C1NC(=O)C2C1C=CC(C(O)C(O)CO)N2Nc1ccccn1 (stereo not given)	0.492	0.538	0.322	0.339	-0.635	0.0502	-0.0035	-0.201	0.0465	0.315
COC(=O)[C@@]1(Cc2ccccc2)[C@H]2c3cc(C(=O)N(C)C)n(Cc4nc5ccccc5[nH]4)c3C[C@H]2CN1C(=O)c1ccccc1	1.33	0.401	-0.4	0.492	1.2	0.0328	0.108	2.16	1.62	1.3

Source: PubChem BioAssay
